Results: PubChem BioAssay (NCATS)
Some of the results follow. Results filed as inconclusive are left out. Unmarked numbers belong to inactive results. Calls of active or inactive are those of the source. Calls follow the shape of the dose curve; as a rule, active = well fitted inhibition curve with a large enough effect; inconclusive = small, poorly fitted or top-dose-only effect; inactive = flat fitted curve, though single readings scatter.

Target: Bifunctional 3'-5' exonuclease/ATP-dependent helicase WRN (Homo sapiens) (UniProt Q14191)
Sequence (Q14191 whole entry, looked up): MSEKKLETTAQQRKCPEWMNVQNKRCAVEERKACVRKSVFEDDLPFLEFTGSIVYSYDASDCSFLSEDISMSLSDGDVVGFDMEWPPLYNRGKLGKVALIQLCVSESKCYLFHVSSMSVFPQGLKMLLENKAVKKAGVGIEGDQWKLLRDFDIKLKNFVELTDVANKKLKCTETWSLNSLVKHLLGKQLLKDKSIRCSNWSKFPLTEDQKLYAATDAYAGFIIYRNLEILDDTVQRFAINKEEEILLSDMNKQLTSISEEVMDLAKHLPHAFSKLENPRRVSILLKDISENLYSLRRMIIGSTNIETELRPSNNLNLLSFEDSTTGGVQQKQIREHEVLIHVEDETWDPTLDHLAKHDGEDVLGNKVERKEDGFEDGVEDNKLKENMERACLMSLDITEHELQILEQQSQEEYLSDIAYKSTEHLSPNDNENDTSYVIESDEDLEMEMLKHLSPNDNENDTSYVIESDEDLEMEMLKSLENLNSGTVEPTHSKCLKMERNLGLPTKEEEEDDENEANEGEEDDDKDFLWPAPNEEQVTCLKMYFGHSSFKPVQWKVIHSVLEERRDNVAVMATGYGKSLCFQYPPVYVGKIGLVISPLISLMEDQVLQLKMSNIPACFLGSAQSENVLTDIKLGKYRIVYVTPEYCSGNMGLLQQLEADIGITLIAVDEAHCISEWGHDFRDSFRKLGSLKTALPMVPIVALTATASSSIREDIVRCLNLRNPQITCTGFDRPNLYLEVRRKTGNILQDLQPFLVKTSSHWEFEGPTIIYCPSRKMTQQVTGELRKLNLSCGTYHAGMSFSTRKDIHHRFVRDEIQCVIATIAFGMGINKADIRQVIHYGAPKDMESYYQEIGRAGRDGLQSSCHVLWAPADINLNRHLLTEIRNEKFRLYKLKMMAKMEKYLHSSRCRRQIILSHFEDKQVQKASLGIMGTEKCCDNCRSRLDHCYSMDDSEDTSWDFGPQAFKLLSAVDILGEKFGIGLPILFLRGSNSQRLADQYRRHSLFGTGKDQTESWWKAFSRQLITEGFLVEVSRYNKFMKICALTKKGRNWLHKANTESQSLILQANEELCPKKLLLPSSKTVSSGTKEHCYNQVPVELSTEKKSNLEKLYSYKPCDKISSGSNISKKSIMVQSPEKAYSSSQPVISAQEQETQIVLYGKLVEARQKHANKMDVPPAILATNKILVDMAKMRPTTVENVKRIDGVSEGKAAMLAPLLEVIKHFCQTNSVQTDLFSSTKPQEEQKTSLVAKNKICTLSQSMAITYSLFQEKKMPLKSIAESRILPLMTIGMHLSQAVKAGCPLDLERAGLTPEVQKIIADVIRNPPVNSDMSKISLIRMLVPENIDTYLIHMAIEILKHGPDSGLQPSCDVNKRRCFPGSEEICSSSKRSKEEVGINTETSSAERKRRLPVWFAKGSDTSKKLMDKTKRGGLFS
Experiment: qHTS for Inhibitors of WRN Helicase: Confirmatory Assay for Cherry-picked Compounds. (AID 720497); also: nearly all actives have a fitted effect of over 65% in size
Conditions: WRN helicase DNA unwinding, fluorescence kinetic; series mostly up to 57.1 µM; activity, negative = inhibition: at the top concentration
From the text: Inhibition of DNA repair is proposed as a strategy for combating cancer. Synthetic lethality is an approach that exploits preexisting DNA repair deficiencies in certain tumors to develop inhibitors of DNA repair pathways that compensate for the tumor-associated DNA repair deficiency. Because helicases play critical roles in the DNA damage response and in DNA repair, particularly in actively dividing and replicating cells, characterization of synthetic lethal relationships of DNA helicases may be of value in developing improved anticancer treatment strategies; moreover, small molecules that specifically target a given DNA helicase may be useful for understanding its role in cellular nucleic acid metabolism. The goal of this project is to identify small molecule, non-covalent chemical inhibitors of the Werner syndrome (WS) helicase (WRN), which plays an important role in cell proliferation, the replication stress response, and DNA repair. […] The WRN gene product that is defective in the chromosomal instability disorder has DNA helicase and exonuclease activities and interacts with a number of nuclear proteins to maintain genomic stability. A 1536-well format, fluorescence based, high-throughput screen (AID 651768) has been developed in collaboration with the Brosh Laboratory at the National Institute of Aging (NIA) to screen for inhibitors of the WRN. This is a confirmatory screen to confirm the activity of the selected compounds from the WRN helicase primary assay. Inhibition is the desired outcome for this assay. NIH Chemical Genomics Center [NCGC] NIH Molecular Libraries Probe Centers Network [MLPCN] MLPCN Grant: MH096530 Assay Submitter (PI): Robert Brosh, National Institute of Aging
Three microliter of reagents (buffer in columns 3 and 4 as negative controls; WRN at 20 nM final concentration in columns 1 and 2 as positive controls; columns 5-48 as test reactions) were dispensed into a 1536-well Greiner black plate via a solenoid-valve based nanoliter dispenser. Compounds (23 nL each in columns 5-48) and control (23 nL each in column 2 as dose-response) were transferred to the assay plate via a Kalypsys pintool equipped with a 1536-pin array. Plates were incubated for 15 min at room temperature, followed by a 1 uL addition of substrate (100 nM forked duplex oligonucleotide and 2 mM ATP final concentrations) to start reaction. The plates were transferred into a ViewLux CCD imager where the reaction was measured in a kinetic mode using the standard red fluorescence optics (excitation filter 525 nm, emission filter 598 nm). Maximum inhibition response was normalized to the positive control signal while no inhibition response was normalized to the buffer only wells.
Potency is read from the fitted curve at half-maximal effect.

| SMILES | Potency | activity, negative = inhibition [%] |
| --- | --- | --- |
| Cc1ccc(-c2nc(SCc3ccc(Br)cc3)n3[nH]c(=O)cc3n2)cc1 | 13.6 µM (active) | – |
| COc1cccc2c1C(=O)c1c(O)c3c(c(O)c1C2=O)CC(O)(C(C)=NNC(=O)c1ccc(Cl)c(Cl)c1)CC3OC1CC(N)C(O)C(C)O1 (configuration not stated) | 1.92 µM (active) | – |
| COc1ccc(Cl)cc1NC(=O)CCS(=O)(=O)c1ccc(Br)cc1 | 21.5 µM (active) | – |
| CN(C)c1nc(Nc2ccc(Cl)c(Cl)c2)nc(N(C)C)n1 | – | -7.11 |
| CSc1nnc(SCc2nc3sc(C(=O)O)c(C)c3c(=O)[nH]2)s1 | 13.6 µM (active) | – |
| CC(=O)N(C1=C(Cl)C(=O)c2ccccc2C1=O)c1ccc(C(=O)O)cc1 | – | -7.99 |
| N#C/C(=C\C1=C(N2CCOCC2)C(=C\c2ccccc2)/CC1)C(=O)Nc1ccccc1F | 38.3 µM (active) | – |
| CCN(CC)CCOc1ccc2c(c1)C(=NNC(=O)c1ccccn1)c1cc(OCCN(CC)CC)ccc1-2 | 13.6 µM (active) | – |
| CN1CCN(S(=O)(=O)c2cccc(C(=O)Nc3sccc3C#N)c2)CC1 | 24.1 µM (active) | – |
| COC(=O)/C=C\C(=O)Nc1cccc([N+](=O)[O-])c1 | – | -7.24 |
| CCc1ccc2nc3sc(C(=O)Nc4nnc(CC)s4)c(N)c3cc2c1 | 13.6 µM (active) | – |
| Cc1c(CC(=O)N2CCN(C(=O)C3COc4ccccc4O3)CC2)c(=O)oc2c(O)c(O)ccc12 (configuration not stated) | 2.41 µM (active) | – |
